Screening data: PubChem BioAssay, National Center for Advancing Translational Sciences (NCATS)
MCF10A rereplic: induces DNA re-replication in MCF 10a normal breast cells; AID 624296; MCF 10A DNA re-replication, Hoechst nuclear intensity, 48 h; actives 2.9% (n = 350,000); Potency, µM (highest dose often 46.1 µM), for inactives: at the top dose activity, positive = re-replication, hits mostly activators; also: potency is read from the fitted curve at half-maximal effect; % of control where 0% means no effect; nearly all actives have a fitted effect of over 50% in size
uPA surface inh: blocks generation of uPA at the cell surface; actives 0.31% (n = 330,000); Potency, µM (highest dose often 38.3 µM), without a hit: top-dose activity change, negative = inhibition, most hits filed as inhibitors; cell surface uPA generation assay, qHTS; active = well fitted inhibition curve with a large enough effect; inconclusive = small, poorly fitted or top-dose-only effect; inactive = no such curve, though single readings can be large or run the other way; tested in mouse RAW 264.7 cells; also: potency is read from the fitted curve at half-maximal effect; % is scaled to controls: 0 for no effect and ±100 for the full control effect; nearly all actives have a fitted effect of over 55% in size
SW480 rerep: DNA re-replication induction in SW480 cells. SW480 DNA re-replication, Hoechst DNA content imaging, 48 h. Potency, µM (doses to about 46.1 µM), without a hit: at the highest dose re-replication activation, hits mostly activators. actives 1.8% (n = 340,000). AID 624297; also: potency is read from the fitted curve at half-maximal effect; % of control where 0% means no effect; nearly all actives have a fitted effect of over 55% in size
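First, 250 cells per well were seeded. Next, compound or vehicle (23 nL) was pinned in, plates sat 48 hr at 37 C. Finally Hoechst was added for 40 min before fluorescence scanning.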
Giardia killer: kills Giardia lamblia. activity change, % at 7.66 µM, hits read low. Giardia lamblia trophozoite viability. actives 0.15% (n = 340,000); in the data active = activity change below about -80%; inconclusive = between about -30% and that limit;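 also: parasites exposed to compound for two days anaerobically before the ATP read; % is scaled to controls: 0 for no effect and ±100 for the full control effect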
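Giardia trophozoites, 100 cells per well, were exposed to compounds for 48 hrs at 37 deg C under anaerobic conditions; viability was then read as ATP content by bioluminescence after 15-30 min at room temperature.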
Starred values were filed as active, the others as inactive; u = inconclusive; x = not tested or not shown; [ ] = another dose, or the depositor's remark. A selection: hits, their analogues and other compounds. The true share with any hit is near 4.3%. Unless noted, calls follow the shape of the dose curve; as a rule, active = well fitted activation curve with a large enough effect; inconclusive = small, poorly fitted or top-dose-only effect; inactive = no such curve, though single readings can be large or run the other way.

SMILES | MCF10A rereplic | uPA surface inh | SW480 rerep | Giardia killer
COCCNC(=O)/C(C#N)=C/c1c(N2CCN(C)CC2)nc2c(C)cccn2c1=O | -6% | -12% | 21µM* | 16
C[C@H](O)[C@@H]1C(=O)N2CCc3ccc(-c4ccccc4)cc3[C@@H]2C[C@@H]1N(C)C(=O)Nc1cc(Cl)cc(Cl)c1 | 4% | u | -2% | -17
O=C1NC(=O)C2(CCCCCCC2)N1 | -18% | 7% | 2% | -10
Cc1cccc(NC(=O)CSc2ncnc3nc[nH]c23)c1C | 23µM* | 5% | u | 2
CCOc1ccccc1NC(=O)C(=O)N/N=C/c1cc(Br)ccc1O | -10% | -4% | 0.82µM* | -26
CCN(CC)C(=O)[C@H]1CC(CC(=O)NCC23CC4CC(CC(C4)C2)C3)C(=O)N2CCc3c([nH]c4ccccc34)[C@]12C (some centres not stated) | u | u | 23µM* | -7
COc1ccc(OCc2cc(C(=O)NCC3CCOCC3)no2)c(Cl)c1 | 2% | -2% | u | 4
CCOC(=O)c1ccc(S(=O)(=O)N2CC(=O)Nc3ccccc32)cc1 | u | -4% | 15µM* | 9
N#CSCC(=O)c1cccc2ccccc12 | 18µM* | -10% | u | -14
O=C(CSc1nnc(-c2cccnc2)o1)Nc1cccc(F)c1 | 0% | 0% | 3.3µM* | -27
O=C(N/N=C/C(Br)=C/c1ccccc1)c1ccncc1 | u | u | u | -11
COCC(C)NC(=O)CCS(=O)(=O)c1nc(-c2ccc(OC)cc2)cc(C(F)(F)F)n1 (configuration not stated) | 3.7µM* | -14% | 9% | -12
Cc1cccc(N2CCN(Cc3cn(C)nc3-c3ccccc3F)CC2)n1 | 7.3µM* | -1% | 3.3µM* | -12
Cc1ccc(NC(=O)C2CCCN(S(=O)(=O)c3ccc4[nH]c(=O)ccc4c3)C2)c(C)c1 (configuration not stated) | 0% | 12% | 0% | -2
O=C(Nc1ccc(S(=O)(=O)Nc2ncccn2)cc1)c1cccc(S(=O)(=O)N2CCCC2)c1 | -2% | 0% | -5% | -5
CCOC(=O)c1nn(C)c2[nH]c(=O)n(C)c(=O)c12 | 2% | -6% | -4% | -11
